# Experimental data from PubChem BioAssay.
# The source made the active and inactive calls.
# Columns and labels:
# [1] = system: PRMT1 (protein arginine N-methyltransferase 1); experiment: small molecules binding arginine methyltransferase PRMT1 – biochemical, small-molecule microarray, 635 nm fluorescence, primary screen (AID 1088); conditions: higher = more signal;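 also: binding of Prmt1 protein to compounds spotted on small-molecule microarray slides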
# [2] = growth effects on S. cerevisiae YJM789 – YJM789 clinical isolate, OD600, 24 h, basal, primary screen (AID 1089); conditions: higher = more signal, called active from +8 up or from −8 down;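 also: growth of clinical yeast isolate S. cerevisiae YJM 789 seeded 1000 cells per well; test concentration not given here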
# [3] = S. pombe growth modifiers, basal conditions – strain 972, OD600, 24 h, no modulator, primary screen (AID 1090);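 also: basal condition with compound alone and no growth modifier present; test concentration not given here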; conditions: S. pombe 972 growth, higher = more signal, called active from +8 up or from −8 down
# [4] = budding yeast growth modifiers under rapamycin – strain BY4716, OD600, 96 h, primary screen (AID 1091); also: test concentration not given here; conditions: S. cerevisiae BY4716 + rapamycin, higher = more signal, called active from +8 up or from −8 down
# [5] = molecular target: Torsin-1A-interacting protein 2 (Homo sapiens) (UniProt Q8NFQ8); experiment: small molecules binding lysate-expressed LULL1 – cell lysate, human LULL1 lysate, 635/667 nm fluorescence, primary screen (AID 1092); conditions: small-molecule microarray, hLULL1 lysate binding, 635 nm fluorescence; higher = more signal;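 also: probe is lysate of COS7 cells overexpressing human LULL1; score merges per-feature 667 nm fluorescence with signal-to-noise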
# Sequence of Torsin-1A-interacting protein 2 (Homo sapiens) (Q8NFQ8 whole entry, looked up): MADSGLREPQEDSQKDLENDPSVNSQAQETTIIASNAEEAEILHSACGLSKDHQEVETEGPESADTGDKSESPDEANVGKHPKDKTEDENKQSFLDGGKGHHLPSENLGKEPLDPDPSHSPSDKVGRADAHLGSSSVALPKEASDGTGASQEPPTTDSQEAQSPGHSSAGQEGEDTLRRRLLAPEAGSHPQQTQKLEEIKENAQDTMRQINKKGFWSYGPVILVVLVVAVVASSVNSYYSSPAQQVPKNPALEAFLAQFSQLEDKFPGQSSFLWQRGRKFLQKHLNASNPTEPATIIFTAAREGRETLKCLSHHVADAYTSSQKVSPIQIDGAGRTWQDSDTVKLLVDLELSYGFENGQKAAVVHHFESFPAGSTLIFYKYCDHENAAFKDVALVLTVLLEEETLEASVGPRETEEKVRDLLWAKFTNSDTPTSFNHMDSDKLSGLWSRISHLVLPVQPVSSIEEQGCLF
# [6] = optical density change of DRC41 E. coli – strain DRC41, OD650, 24 h, E. coli filamentation project, primary screen (AID 1093);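 also: MC1000 strain lacking acrAB efflux and sulA so SOS filamentation is blocked; test concentration not given here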; conditions: E. coli DRC41 growth, higher = more signal, called active from +8 up or from −8 down
# [7] = probe aLefty2 binding to arrayed compounds – biochemical, biotinylated probe, 635/667 nm fluorescence, primary screen (AID 1094); conditions: small-molecule microarray, higher = more signal;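 also: score merges spot fluorescence near 667 nm with spot signal-to-noise ratio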
# [8] = system: Noggin (protein binding on small-molecule microarray); experiment: small molecules binding Noggin protein – biochemical, 635/667 nm fluorescence, primary screen (AID 1095); conditions: 635 nm fluorescence, higher = more signal;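 also: score merges 667 nm feature fluorescence with signal to noise over triplicate slides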
# [9] = molecular target: Neurogenic locus notch homolog protein 3 (Homo sapiens) (UniProt Q9UM47); experiment: small molecules binding NOTCH3 protein – biochemical, 635/667 nm fluorescence, primary screen (AID 1096); conditions: small-molecule microarray, 635 nm fluorescence, higher = more signal
# Sequence of Neurogenic locus notch homolog protein 3 (Homo sapiens) (Q9UM47 whole entry, looked up): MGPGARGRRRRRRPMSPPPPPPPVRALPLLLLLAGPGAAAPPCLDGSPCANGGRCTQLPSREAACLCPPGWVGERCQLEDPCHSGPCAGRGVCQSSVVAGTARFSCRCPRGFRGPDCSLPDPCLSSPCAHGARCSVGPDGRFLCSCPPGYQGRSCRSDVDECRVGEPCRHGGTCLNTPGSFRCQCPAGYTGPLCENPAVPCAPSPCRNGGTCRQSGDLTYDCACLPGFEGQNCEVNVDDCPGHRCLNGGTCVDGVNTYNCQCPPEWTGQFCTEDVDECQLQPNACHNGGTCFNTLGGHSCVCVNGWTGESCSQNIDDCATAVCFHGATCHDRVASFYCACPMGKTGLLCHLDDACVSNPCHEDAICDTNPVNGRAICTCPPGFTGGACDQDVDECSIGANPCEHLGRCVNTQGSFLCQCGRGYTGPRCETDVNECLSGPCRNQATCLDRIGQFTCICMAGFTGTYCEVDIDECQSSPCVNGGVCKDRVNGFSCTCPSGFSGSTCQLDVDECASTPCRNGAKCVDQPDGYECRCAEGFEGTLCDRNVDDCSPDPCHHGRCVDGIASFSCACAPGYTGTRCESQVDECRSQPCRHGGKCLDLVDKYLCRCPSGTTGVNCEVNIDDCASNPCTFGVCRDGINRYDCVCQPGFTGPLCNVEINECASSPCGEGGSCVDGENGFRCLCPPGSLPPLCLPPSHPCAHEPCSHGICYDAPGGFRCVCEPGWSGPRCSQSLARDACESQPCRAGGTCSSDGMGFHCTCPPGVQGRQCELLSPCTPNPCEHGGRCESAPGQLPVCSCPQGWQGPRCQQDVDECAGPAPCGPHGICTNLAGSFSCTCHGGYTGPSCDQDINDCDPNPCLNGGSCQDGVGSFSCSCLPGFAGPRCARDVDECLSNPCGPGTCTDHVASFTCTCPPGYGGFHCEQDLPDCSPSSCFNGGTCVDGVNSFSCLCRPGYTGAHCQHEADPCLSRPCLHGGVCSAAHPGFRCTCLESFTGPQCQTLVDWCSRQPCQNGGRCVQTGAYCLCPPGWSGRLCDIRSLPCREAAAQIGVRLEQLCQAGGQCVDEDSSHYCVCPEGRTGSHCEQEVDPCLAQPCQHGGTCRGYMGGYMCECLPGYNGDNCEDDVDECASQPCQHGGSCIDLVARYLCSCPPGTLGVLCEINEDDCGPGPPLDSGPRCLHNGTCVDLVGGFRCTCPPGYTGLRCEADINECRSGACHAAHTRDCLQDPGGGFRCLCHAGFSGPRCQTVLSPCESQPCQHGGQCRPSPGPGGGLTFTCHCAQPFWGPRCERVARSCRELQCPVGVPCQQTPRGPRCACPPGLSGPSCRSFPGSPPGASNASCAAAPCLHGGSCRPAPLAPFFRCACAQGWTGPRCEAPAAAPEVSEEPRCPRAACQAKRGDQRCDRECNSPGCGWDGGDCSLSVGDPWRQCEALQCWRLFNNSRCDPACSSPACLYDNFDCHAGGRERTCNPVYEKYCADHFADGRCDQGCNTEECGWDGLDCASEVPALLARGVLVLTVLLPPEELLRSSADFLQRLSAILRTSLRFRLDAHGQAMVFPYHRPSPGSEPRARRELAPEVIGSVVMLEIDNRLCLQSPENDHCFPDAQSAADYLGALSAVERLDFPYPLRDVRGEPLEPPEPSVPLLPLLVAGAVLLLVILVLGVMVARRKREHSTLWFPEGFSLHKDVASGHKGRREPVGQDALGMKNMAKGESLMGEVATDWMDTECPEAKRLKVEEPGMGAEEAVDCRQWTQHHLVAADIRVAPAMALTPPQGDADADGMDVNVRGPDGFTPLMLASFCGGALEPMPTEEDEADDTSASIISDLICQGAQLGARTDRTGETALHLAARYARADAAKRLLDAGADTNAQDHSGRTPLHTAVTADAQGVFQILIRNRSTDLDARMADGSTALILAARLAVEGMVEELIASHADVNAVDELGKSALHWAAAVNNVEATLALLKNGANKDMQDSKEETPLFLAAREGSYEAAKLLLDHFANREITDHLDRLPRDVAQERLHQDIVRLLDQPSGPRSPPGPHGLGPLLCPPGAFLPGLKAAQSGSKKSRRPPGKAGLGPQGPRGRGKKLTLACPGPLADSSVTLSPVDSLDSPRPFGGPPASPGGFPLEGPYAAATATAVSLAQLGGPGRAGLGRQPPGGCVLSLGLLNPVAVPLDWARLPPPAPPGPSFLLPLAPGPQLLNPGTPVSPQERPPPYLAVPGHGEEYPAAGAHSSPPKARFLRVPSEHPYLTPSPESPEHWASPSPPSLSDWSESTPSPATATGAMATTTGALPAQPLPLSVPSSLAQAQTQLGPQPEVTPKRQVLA
# [10] = probe aEGFR binding to arrayed compounds – biochemical, biotinylated probe, 635/667 nm fluorescence, primary screen (AID 1097); conditions: small-molecule microarray, higher = more signal;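 also: probe is a biotinylated anti-EGFR antibody binding compounds printed on slides; score combines fluorescence near 667 nm and signal to noise of each spot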
Compound,composite z-score [1],z-score [2],z-score [3],z-score [4],composite z-score [5],z-score [6],composite z-score [7],composite z-score [8],composite z-score [9],composite z-score [10]
COC(=O)[C@@]1(Cc2ccc(OC)cc2)[C@H]2c3cc(C(=O)N4CCCC4)n(CCN4CCOCC4)c3C[C@H]2CN1C(=O)c1ccccc1,0.57,-0.674 (inactive),1.15 (inactive),-1.32 (inactive),3.66,-0.22 (inactive),1.73,0.398,0.937,1.23
CO[C@H]1O[C@H](CO)[C@@H](OC(=O)Nc2cccc(F)c2)[C@H](OC(=O)Nc2ccccc2-c2ccccc2)[C@@H]1OC(=O)Nc1ccccc1-c1ccccc1,1.55,2.1 (inactive),1.88 (inactive),-1.23 (inactive),3.34,0.675 (inactive),0.134,0.615,1.05,-0.013
Cc1ccc(S[C@]2(C(=O)NCCCN(C)C)CC(=O)N(C(C)C)[C@@H]2c2ccc(CO)cc2I)cc1,1.05,-1.25 (inactive),-2.91 (inactive),-1.13 (inactive),2.88,0.0601 (inactive),-0.0654,-0.521,-0.0055,-0.142
CC(C)(C)OC(=O)CC[C@]1(C(=O)NCC(O)CO)N=C(c2ccc(OCCCO)cc2)O[C@H]1c1ccccc1CN=[N+]=[N-] (stereo not given in full),1.06,-0.624 (inactive),-0.867 (inactive),-0.859 (inactive),3.59,0.301 (inactive),0.716,0.27,1.08,0.61
C=C[C@H](OC)[C@@H](OC(=O)Nc1ccc(SC)cc1)c1ccc(OCCO)cc1,1.15,0.458 (inactive),-0.339 (inactive),0.513 (inactive),2.67,1.15 (inactive),-0.0478,-0.555,-0.179,0.507
O=[N+]([O-])c1ccc(C[n+]2ccc(CCCO)cc2)o1,0.464,0.593 (inactive),-12.9 (active),-0.302 (inactive),2.46,-2.76 (inactive),0.24,1.73,1.07,0.296
CC(C)N1C(=O)c2ccccc2[C@](C)(C(=O)NC2CC2)[C@@H]1c1ccc(CO)cc1,1.49,-0.0975 (inactive),0.193 (inactive),-0.699 (inactive),2.66,0.738 (inactive),-0.14,0.614,0.764,-0.081
C=C(/C(=C/C[C@@H](OC(C)=O)c1ccc(CO)o1)c1cnc2ccccc2c1)C(C)C,1.55,1.2 (inactive),-0.767 (inactive),0.375 (inactive),1.86,1.27 (inactive),-0.11,1.08,1.07,0.0367
